# Sampled rows, rich in hits. Any-hit rate of the full collection: about 21%.
# Pf growth 96h – inhibits malaria parasite growth, 96 h | 6.9% of 320,000 active | Potency, µM (titrated, usually from 28.7 µM), for inactives: at the top dose activity change, negative = inhibition, actives largely listed as inhibitors | P. falciparum luciferase reporter growth, 96 h; note: potency is the fitted concentration of half-maximal effect; % is set by controls: 0 for no effect and ±100 for the full control effect
#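 Compounds incubated with erythrocytes infected by luciferase-expressing P. falciparum (2% hematocrit, 0.05% parasitemia final) for 96 hours, 37 C in 5% CO2. Growth inhibition scored as decreased luciferase luminescence.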
# Pf growth 48h – inhibits P. falciparum growth in the first generation, 48 h. Potency, µM (highest dose often 28.7 µM), without a hit: top-dose activity change, negative = inhibition, most hits filed as inhibitors. AID 504832. 5.9% of 310,000 active. P. falciparum luciferase growth in erythrocytes, 48 h; note: potency is the fitted concentration of half-maximal effect; % is set by controls: 0 for no effect and ±100 for the full control effect
#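 Read-out is firefly luciferase luminescence from an integrated reporter in P. falciparum, so falling signal marks reduced parasite growth. Infected erythrocytes were at 2% hematocrit and 0.1% parasitemia (final) in Albumax-supplemented RPMI 1640.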
# HCV inhibitor – HCV inhibition | Potency, µM (series often up to 41.8 µM), without a hit: top-dose activity change, negative = inhibition, hits mostly inhibitors | 3.4% of 340,000 active | Huh7.5.1 HCVcc-Cre infection, luciferase reporter, 44 h; note: potency is the fitted concentration of half-maximal effect; % is set by controls: 0 for no effect and ±100 for the full control effect
#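 Antiviral activity was scored by luciferase reporter output from cells infected with HCVcc-Cre (~0.5 moi) in presence of compound, 44 h infection period, cells seeded 1,000/well 4 h prior.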
# HCMV antiviral – blocks human cytomegalovirus replication; HFF cells, HCMV-luciferase reporter, 72 h; stronger effect = lower value; activity change, negative = inhibition, % at 57.5 µM; 4.5% of 410,000 active; in the data active = activity change below about -60%; inconclusive = no clear call, values can overlap the other calls; inactive = above about -39%; note: % is set by controls: 0 for no effect and ±100 for the full control effect
#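 Inhibition of viral replication was scored as loss of reporter luminescence in HFFs infected with HCMV-luciferase (MOI 1 PFU/cell) for 72 h; compounds tested at 2 doses, normalized to buffer and Salinomycin controls.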
# Shiga inhibitor – Shiga toxin inhibition | inhibition, % at 38.7 µM | 9.2% of 290,000 active | Vero cells, Shiga toxin protein synthesis inhibition reporter; in the data active = inhibition mostly above about 28%, no sharp cut-off; inactive = mostly below about 43%; note: 0% is about no effect
# CHX counter – counter-screen hit for Shiga toxin inhibitors, cycloheximide; 12% of 300,000 active; cell reporter, cycloheximide protein synthesis inhibition counterscreen; max response, %; in the data active = max response mostly above about 13%, no sharp cut-off; inactive = mostly below about 14%; note: read at 38.3 µM for the half of the compounds with a filed dose; 0% is about no effect
# * hit, by the source's call; i = inactive; u = inconclusive; x = no result given; [ ] = another dose, or the depositor's remark. Unless noted, calls come from the whole dose curve; as a rule, active = well fitted inhibition curve with a large enough effect; inconclusive = small, poorly fitted or top-dose-only effect, or another doubt; inactive = no such curve, though single readings can be large or run the other way.
SMILES,Pf growth 96h,Pf growth 48h,HCV inhibitor,HCMV antiviral,Shiga inhibitor,CHX counter
CC(=O)c1cccc(-n2nnnc2SCC(=O)Nc2ccccc2N2CCCCC2)c1,53%,u,14µM*,-28,8,2
COc1ccc(CN2C(=O)C(O)(CC(=O)c3ccc4c(c3)OCO4)c3ccccc32)cc1OC (centres undefined),5.9µM*,x,-2%,-5,-12,-2
O=C(c1ccc(O)cc1)c1ccc(C(=O)c2ccc(O)cc2)cc1,u,u,20%,u,3,7
COc1ccc2[nH]c(C)c(CCNCc3cccnc3)c2c1,u,u,4%,-8,x,x
Cc1ccc(C)c(N=Cc2cc3c(cc2[N+](=O)[O-])OCO3)c1,0.042µM*,u,3%,5,-8,6
Cc1cc(C)cc(NC(=O)Nc2cccs2)c1,x,x,x,-16,x,x
COc1cc(NC(=O)CSc2nc3ccccc3n2-c2ccccc2)c(C)cc1[N+](=O)[O-],u,12µM*,-20%,-11,-4,-2
Cc1cc2oc(=O)cc(CN3CCCCC3C)c2cc1C(C)C (centres undefined),u,15µM*,13µM*,-35,-5,-2
COc1ccc(C)cc1-n1c(SCC(=O)Nc2cc(C)on2)nc2ccccc2c1=O,u,0%,-29%,-23,61,8
CC(=O)c1ccc(NC(=S)NCCc2ccc(S(N)(=O)=O)cc2)cc1,-8%,30%,12%,5,99*,32*
Cc1ccc(NC(=O)CN(C)C(=O)COC(=O)c2ccc(NC(=O)CC#N)cc2)cc1,x,x,9%,-34,x,x
O=C(NNC(=O)c1cc2ccccc2oc1=O)c1ccccc1,-23%,45%,-5%,47,62*,20*
Cc1nnc(Nc2ccc(S(N)(=O)=O)cc2)c2ccccc12,u,1%,0%,3,x,-3
CCc1ccc(NC(=O)Nc2cccs2)cc1,67%,24%,-1%,41,56*,20*
CSc1nc(Oc2ccccc2)c2sccc2n1,-7%,-1%,u,1,-3,0
Cc1ccc(CNC(=O)c2c(-c3ccccc3Cl)noc2C)o1,x,x,x,-4,x,x
COC(=O)CN1C(=O)C(C)(C)c2cc(S(=O)(=O)NCc3ccc(Cl)cc3)ccc21,x,x,x,9,x,x
CC(CCc1ccccc1)NCC#N (centres undefined),10%,-5%,15%,-61*,-2,1
CC(C)C(=O)c1cn(Cc2ccccc2C#N)c2ccccc12,3%,5%,u,4,-14,-4
Cc1nc2c(=O)n(-c3ccc(F)c(Cl)c3)nc(C)c2s1,-3%,u,u,-38,-6,-2
Cc1ccc(Cn2cc(C(=O)c3ccc(F)cc3)c(=O)c3cc4c(cc32)OCO4)cc1,x,x,x,8,x,x
CCOc1nc(C)ccc1-c1noc(CC)n1,34%,27%,-8%,50,-2,-3
Cn1cccc1C(=O)OCC(=O)N1CCc2ccccc21,x,x,3%,18,x,x
CCn1c(SCC(=O)c2c(N)n(C3CC3)c(=O)[nH]c2=O)nnc1-c1ccccc1OC,8.3µM*,u,13%,1,x,x
Cn1c(=O)c(NCCO)c2c3c(cccc31)C(=O)c1ccccc1-2,-8%,23%,-24%,x,-5,-4
SMILES,Pf growth 96h,Pf growth 48h,HCV inhibitor,HCMV antiviral,Shiga inhibitor,CHX counter
CN1C(=O)C(C2(O)C(=O)N(Cc3ccccc3)c3cc([N+](=O)[O-])ccc32)c2ccccc21 (centres undefined),x,x,x,-79*,x,x
Nc1ncnc(NCc2ccccc2)c1[N+](=O)[O-],41%,21%,12%,-70*,2,-3
O=C(Nc1ccccc1)N1CCC(C(=O)N(Cc2ccco2)Cc2cccs2)CC1,1.7µM*,u,-13%,-29,12,5
CCN(C(=O)c1cc(S(=O)(=O)N2CCc3ccccc32)cn1C)c1cccc(C)c1,x,x,x,-74*,x,x
COc1ccc(-c2nc(Cn3c(SCc4ccccc4F)nc4ccncc43)c(C)o2)cc1OC,x,x,x,17,x,x
COc1cc2ccccc2cc1C(=O)Nc1ccc2oc(-c3ccccc3)nc2c1,x,x,x,-14,x,x
CCN(CC)CCC(=O)N1c2ccccc2Sc2ccc(Cl)cc21,1.7µM*,u,u,u,x,x
Cn1c(=O)c2c(nc(Br)n2C/C=N/NC(N)=S)n(C)c1=O,u,u,-16%,-84*,2,-1
CCn1c(C)c(C(=O)NCCc2ccccc2)c2cc(OC)ccc21,-14%,-18%,u,120,19,18*
COc1c(C)cc(C(=O)C2CCCN(Cc3cnc(N4CCOCC4)s3)C2)cc1C (centres undefined),45%,u,11µM*,-25,-6,-1
Cc1ccc2[nH]c(C)cc(=O)c2c1,x,x,x,x,i,-1
CSc1ccc(S(=O)(=O)N2CCC(C(=O)NCc3ccccn3)CC2)cc1,12µM*,-7%,-11%,3,12,-1
CC(=O)c1cccc(NC(=O)c2sc(-n3nc(C)c(Cc4ccccc4)c3C)nc2C)c1,x,x,x,-61*,x,x
CCCC(C(=O)NC1CCCC1)N(C(=O)Cn1nnc(-c2ccc(C)o2)n1)c1ccccc1OC (centres undefined),x,10µM*,u,-3,-10,-2
COc1ccc(CCNC(=O)Cn2cnc3c(cnn3C(C)(C)C)c2=O)cc1OC,10µM*,7%,u,0,-5,6

# Screening results as filed in PubChem BioAssay.
